NPSR antagonist: neuropeptide S receptor (human) antagonism, cAMP. Q6W5P4. CHO-NPSR cells, cAMP TR-FRET, antagonist mode. 1% of 220,000 active. AID 1461. Potency, µM (titrated, usually from 38.3 µM), inactives show at the highest dose activity change, negative = inhibition, most hits filed as inhibitors; also: potency is read from the fitted curve at half-maximal effect; % is scaled to controls: 0 for no effect and ±100 for the full control effect; nearly all actives have a fitted effect of over 50% in size
Target sequence (Q6W5P4 whole entry, looked up): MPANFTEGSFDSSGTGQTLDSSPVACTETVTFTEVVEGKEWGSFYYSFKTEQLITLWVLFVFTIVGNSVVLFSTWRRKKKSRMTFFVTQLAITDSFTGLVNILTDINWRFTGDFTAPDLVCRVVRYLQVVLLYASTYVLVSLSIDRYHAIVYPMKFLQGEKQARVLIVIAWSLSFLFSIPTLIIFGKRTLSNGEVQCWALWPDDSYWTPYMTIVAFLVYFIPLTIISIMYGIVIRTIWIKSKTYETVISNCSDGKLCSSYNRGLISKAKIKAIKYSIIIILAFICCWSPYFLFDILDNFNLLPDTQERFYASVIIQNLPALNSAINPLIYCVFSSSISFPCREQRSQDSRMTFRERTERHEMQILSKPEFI
IL-2 act: activators of IL-2; IL-2 activation reporter assay, cell-based qHTS; stimulated with anti-CD3/CD4/CD28 beads; in transgenic mouse T cells; activation, % (series mostly up to about 46 µM); 0.065% of 360,000 active; in the data active = activation above about 50%; inconclusive = mostly about 30% to 49%; also: 0% is about no effect
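Quantitative HTS in unstimulated transgenic mouse T cells, with memory T cells as non-tolerant control and PMA/ionomycin as tolerance-bypass control. Compound pretreatment lasted 60 minutes before 18 h bead stimulation; EGFP/DsRed fluorescence read.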
Giardia killer: kills Giardia lamblia; activity change, % at 7.66 µM, hits read low; AID 540267; 0.15% of 340,000 active; Giardia lamblia trophozoite viability; in the data active = activity change below about -80%; inconclusive = between about -30% and that limit;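 also: parasites exposed to compound for two days anaerobically before the ATP read; % is scaled to controls: 0 for no effect and ±100 for the full control effect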
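Giardia lamblia trophozoites (100 cells/well) were incubated with compounds for 48 h at 37 deg C under anaerobic conditions. Viability was read as ATP content by one-step luminescence after 15-30 min at room temperature.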
BRCA1 expr act: activators of BRCA1 expression. MCF7-BRCA1-FFLuc reporter, luminescence, 48 h; response scale: scaled: vehicle 0%, 10 µM genistein 100%. Potency, µM (series often up to 46.1 µM), without a hit: at the top dose activation, most hits filed as activators. 1.1% of 380,000 active. AID 624202; also: potency is read from the fitted curve at half-maximal effect; nearly all actives have a fitted effect of over 80% in size
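Luminescence from a BRCA1-driven firefly luciferase in MCF7 cells was read after 48 h compound exposure at 37 C. Data normalized against DMSO and a 10microM genistein activation control, then curve-fitted across the titration.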
RXFP1 agonist: RXFP1 (human) receptor agonism | Q9HBX9 | HEK293T-RXFP1 cAMP TR-FRET, 30 min; response scale: percent of porcine relaxin response, buffer zero | Potency, µM (doses to about 57.5 µM), for the others: at the top dose activation, actives largely listed as activators | 0.3% of 370,000 active | AID 2676; also: potency is read from the fitted curve at half-maximal effect; % is scaled to controls: 0 for no effect and ±100 for the full control effect; nearly all actives have a fitted effect of over 60% in size
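Agonist response is measured as cAMP accumulation in an RXFP1-transfected HEK293T line under PDE4 inhibition. Values are scaled between buffer-only and 29 nM porcine relaxin, and EC50s come from standard Hill equation fits.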
RXFP1 antagonist: antagonists of human relaxin receptor RXFP1 | HEK293-RXFP1, relaxin-stimulated cAMP HTRF, 30 min; active compounds read low | 0.59% of 350,000 active | activity change, negative = inhibition, % at 57.5 µM | Q9HBX9;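 active = activity change of -60% or lower, but not beyond a set lower limit; inconclusive = change between -60% and -40%, or beyond the set limit; inactive = change above -40%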; also: % is scaled to controls: 0 for no effect and ±100 for the full control effect
Active calls of the source: *; ? = inconclusive; . = not tested or not shown; [ ] = dose if it differs, or a comment. Sampled rows, rich in hits. Any-hit rate of the full collection: about 1.9%. Unless noted, calls follow the shape of the dose curve; as a rule, active = well fitted curve in the direction sought with a large enough effect; inconclusive = small, poorly fitted or top-dose-only effect, or another doubt; inactive = no such curve, though single readings can be large; an effect the other way counts as inactive or inconclusive.

SMILES | NPSR antagonist | IL-2 act | Giardia killer | BRCA1 expr act | RXFP1 agonist | RXFP1 antagonist
CCCCn1c(=O)[nH]c(=O)c2c1nc(Cn1ncc(Cl)c(Cl)c1=O)n2CCC | . | -4 | 8 | -77% | 25µM* | 10
Cc1ccc(C(=O)Nc2nc(-c3ccco3)c(-c3ccco3)s2)o1 | . | 2 | -6 | -63% | -3% | -81*
O=C(NC(=S)NNC(=O)c1cc2ccccc2cc1O)c1ccco1 | -37% | 0 | 0 | -25% | -1% | -70*
C/C(=N\Nc1ccc(Cl)c(C(=O)O)c1)c1cccc([N+](=O)[O-])c1 | 17% | 0 | 39 | 14µM* | 4% | -6
Cc1cc(C(=O)CSc2nnnn2C)c(C)n1Cc1ccco1 | -4% | -4 | 13 | 4.5µM* | 1% | -10
CCOc1ccccc1NC(=O)c1nc(SCc2ccccc2F)ncc1Cl | . | . | . | 10% | . | .
CCN1C(=O)/C(=C/N2CCc3ccccc32)SC1=S | -8%[46.1 µM] | 1 | -1 | 3.2µM* | 3% | -2
Cc1coc2cc3oc(=O)c(CC(=O)NCc4ccccc4)c(C)c3cc12 | . | . | . | . | 9% | -9
O=C(c1ccc2nc(Cc3ccccc3F)oc2c1)N1CCCC1 | . | -2 | 0 | 5.6µM* | 3% | 2
C=CCc1cc(Cl)ccc1OCCOCCNC(C)CC (stereo not given) | ? | -1 | -1 | -47% | -3% | ?
CC(C)Cn1c(/C=C/c2ccccc2)nc2ccccc21 | -27%[46.1 µM] | -2 | -26 | 28% | 4% | -66*
CCOC(=O)C1=C(C)N=c2s/c(=C\c3ccc(O)c([N+](=O)[O-])c3)c(=O)n2C1c1ccccc1OC (stereo not given) | . | 0 | ? | -15% | -1% | -1
O=C1C=CC(=O)N1c1ccc2c(c1)Cc1cc(F)ccc1-2 | . | -1 | 11 | -1% | . | -20
COc1ccc(OC)c(NC(=O)c2nc(S(=O)(=O)Cc3ccccc3F)ncc2Cl)c1 | . | . | . | -35% | . | .
COc1nc(C#N)nc(N2CCCCC2)n1 | . | . | -1 | -36% | . | .
O=C1Nc2ccccc2Oc2cc(Oc3ccc(Cl)cc3)ccc21 | . | . | . | . | 0% | -15
O=C(N/N=C/c1ccccc1[N+](=O)[O-])c1cccs1 | -8% | -1 | -12 | ? | 2% | 1
O=c1ccccn1CCOc1ccccc1Cl | 14% | -1 | -13 | 13µM* | 1% | -1
Cc1cc2ccccn2c1C(=O)c1ccc([N+](=O)[O-])cc1[N+](=O)[O-] | . | 0 | -86* | 0% | -3% | -5
CCn1c(C(=O)N2CCCC(C(=O)N3CCN(c4ccccc4)CC3)C2)cc2sccc21 (stereo not given) | . | . | . | . | 9% | -27
O=C(N/N=C/c1ccc([N+](=O)[O-])o1)c1cn(-c2ccccc2)nc1-c1ccccc1 | -31% | -2 | -95* | -34% | 0% | 4
Cc1cccc(CCN(CC(=O)NC2CCCCC2)C(=O)c2csnn2)c1 | -10% | 0 | 0 | 14% | 0% | -7
CCOc1ccc(/C=C/[N+](=O)[O-])c2ccccc12 | 10µM* | -5 | -16 | -92% | 2% | -69*
O=C(O)c1cn(C2CC2)c2cc(Cl)c(F)cc2c1=O | . | . | . | . | . | -13
Cc1cc(C)cc(NC(=O)c2sc3nc(C)cc(C)c3c2N)c1 | . | 0 | 3 | 4µM* | 8% | 1
SMILES | NPSR antagonist | IL-2 act | Giardia killer | BRCA1 expr act | RXFP1 agonist | RXFP1 antagonist
COc1ccc(-c2cccc(C3CC=CC4C3C(=O)N(Cc3ccccc3)C4c3ccc(OC)c(Cl)c3)c2)cc1 (stereo not given) | 10µM* | -1 | 20 | -20% | 0% | .
COc1ccc(NS(=O)(=O)c2ccc3[nH]c4c(c3c2)CCCCC4)cc1 | . | . | . | . | -3% | ?
Cc1ccc(-c2cc3nccc(-c4cc([N+](=O)[O-])ccc4O)n3n2)cc1 | . | . | . | -56% | 0% | .
CN(C)c1ccc(C=Cc2cnccn2)cc1 | . | 0 | -30 | ? | . | 15
Oc1cccc(-c2nnc(-c3cccc(O)c3)nn2)c1 | . | -1 | -80* | -55% | . | -15
CCCCCCCCCC[n+]1ccc(/C=C/c2ccc(N(C)C)cc2)c2ccccc21 | . | . | . | -80% | . | .
CCCCOc1ccc(C(=O)N=c2sccn2C)cc1OC | . | -3 | -1 | 4µM* | -1% | 0
Cc1cccc(C(=O)OCC(=O)N2CCCCCC2)c1C | . | 0 | -10 | 5.6µM* | . | -2
O=C(Nc1ccc2oc(-c3ccccc3F)nc2c1)c1ccccc1Cl | . | . | . | . | 4% | -21
CN=C1N[C@H](c2ccccc2)N(c2ccccc2)S1 | . | . | 11 | 19% | . | .
O=C(CCCn1c(=O)[nH]c2ccccc2c1=O)Nc1ccc(F)cc1 | 1% | 0 | -9 | -5% | 3% | -9
CN(C(=O)c1ccco1)c1nnc(-c2ccc(F)cc2)s1 | . | -1 | ? | 22% | 1% | -6
O=C(COC(=O)c1cccc(-n2cnnn2)c1)c1ccc(F)cc1 | . | 0 | -1 | ? | 0% | 0
CCOC(=O)C1CCCN(C(=O)c2cc(S(=O)(=O)N(C)C)ccc2N2CCCC2)C1 (stereo not given) | . | -1 | 2 | 2% | -1% | -71*
CCOc1ccc(CCNC(=O)CCCn2c(=O)c3cccn3c3ccccc32)cc1 | . | . | . | . | ? | -32
COc1cccc(CNC(=O)c2cc(S(=O)(=O)N3CCOCC3)cn2C)c1 | . | -3 | 31 | -7% | 0% | -82*
Cc1ccc(NC(=O)Cn2c(=O)n(-c3ccccc3)c(=O)c3ccc(C(=O)NCc4ccc5c(c4)OCO5)cc32)cc1 | . | . | . | 2% | 22µM* | .
CCN(CC)c1ccc(/C=N/Nc2nc3ccccc3[nH]2)cc1 | 5µM* | -1 | 1 | -57% | -1% | -1
CCOc1ccc(N(C)S(=O)(=O)c2ccc3c(c2)C(C)(C)C(=O)N3C)cc1 | . | . | . | 16% | 2% | .
Cc1cccc(-c2nnc(SCc3cc(=O)c4cccc(Cl)c4[nH]3)n2C)c1 | . | . | . | . | 18% | -5
Cc1ccc(C2=N/C(=C\N3CCCCC3)C(=O)O2)cc1 | -3%[46.1 µM] | -2 | -8 | ? | 0% | 11
Cc1ccc(NC(=O)c2cc3c([nH]c2=O)CC(C)(C)CC3=O)cc1 | . | . | . | 0% | . | .
CC(=O)Nc1ccc(NC(=O)CSc2ccc3nnc(-c4cccnc4)n3n2)cc1 | . | 1 | 4 | 6% | 8.9µM* | 1
Cc1cc(C(=O)COC(=O)c2ccc(Cl)c(S(N)(=O)=O)c2)c(C)n1CC1CCCO1 (stereo not given) | . | -1 | -11 | 11µM* | 0% | -2

Source: PubChem (National Center for Advancing Translational Sciences (NCATS))
